# Measurements as given in PubChem BioAssay AID624255 (Broad Institute, 2012).
# “And” between values parts separate entries of the source, which are not always exact repeats. Equal values may be shown once. Hit rate of the full screen: of about 77,000 compounds, about 4,600 (6%) were called active. Roughly 1% stayed inconclusive and do not appear here. Many of the other results were omitted from the sample, so actives are more common in it than they were. A number with no mark means an inactive call.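 Rule for the calls: active = mean inhibition above about 93%, with at least 55% of replicates each passing it (limit read from the data, passing the limit was not always enough); inconclusive = only one of those two conditions holds; inactive = neither condition holds.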
# Assay: T. cruzi intracellular proliferation inhibitors, primary screen, cell-based, beta-gal Tulahuen parasites, NIH3T3 host, luminescence (AID 624255)
# Settings: T. cruzi beta-gal in NIH3T3, GalScreen luminescence, 90 h; at 8.34 µM; stronger effect = higher value
row,Compound,inhibition
1,C[C@@H]1CCCCO[C@H](CN(C)Cc2ccccc2)[C@H](C)CN([C@H](C)CO)C(=O)c2cc(NS(=O)(=O)c3ccc(Cl)cc3)ccc2O1,109% (active)
2,COCC(=O)N1CC[C@H]2[C@H](CO)Nc3ccc(-c4ccc(C(=O)N(C)C)cc4)cc3[C@H]21,90.6%
3,C[C@H]1CN([C@@H](C)CO)S(=O)(=O)c2ccc(C3=CCCCC3)cc2O[C@@H]1CN(C)Cc1ccccc1,117% (active)
4,O=C(CN1CCOCC1)N[C@@H]1CC[C@H](CCNS(=O)(=O)c2ccccc2F)O[C@H]1CO,2.08%
5,CN1C(=O)c2cc(NS(=O)(=O)c3ccc(F)cc3)ccc2OC[C@@H]2O[C@@H](CC(=O)O)CC[C@H]21,20.4%
6,C[C@@H]1CCCCO[C@@H](CN(C)S(=O)(=O)c2ccc(F)cc2)[C@@H](C)CN([C@@H](C)CO)C(=O)c2cc(NC(=O)Nc3ccc4c(c3)OCO4)ccc2O1,23.6%
7,Cn1cnc(CCNC(=O)C[C@H]2CC[C@H]3[C@@H](COC[C@@H](O)CN3C(=O)Nc3ccc(C(F)(F)F)cc3)O2)c1,28.4%
8,C[C@@H]1CN([C@H](C)CO)S(=O)(=O)c2ccc(-c3ccccc3)cc2O[C@@H]1CN(C)C(=O)C1CC1,84.2%
9,C[C@H]1CN([C@@H](C)CO)S(=O)(=O)c2ccc(C#Cc3ccccc3)cc2O[C@H]1CN(C)S(=O)(=O)c1cn(C)cn1,27.9%
10,O=C(C1CCC1)N1CCCCN2[C@H](CO)[C@H](c3ccc(-c4ccncc4)cc3)[C@@H]2C1,99.7% (active)
11,C[C@@H]1CN([C@H](C)CO)C(=O)c2cccc(NS(=O)(=O)c3cn(C)cn3)c2O[C@H]1CN(C)CC1CC1,27.4%
12,CN1C(=O)c2cc(NC(=O)c3cnccn3)ccc2OC[C@@H]2O[C@H](CC(=O)O)CC[C@@H]21,8.56%
13,C[C@@H]1CCCCO[C@@H](CN(C)CC2CC2)[C@@H](C)CN([C@H](C)CO)C(=O)c2cc(NC(=O)Nc3cccc4ccccc34)ccc2O1,86.5%
14,COc1cccc(-c2ccc3c(c2)[C@@H]2[C@@H](CCN2S(=O)(=O)C2=NC(C)C=N2)[C@@H](CO)N3C)c1 (stereo partly drawn),6.92%
15,COc1ccccc1-c1ccc([C@@H]2[C@@H](CO)N3CCCCN(C(=O)c4ccncc4)C[C@@H]23)cc1,52.8%
16,CC(C)NC(=O)Nc1ccc2c(c1)CC(=O)N([C@@H](C)CO)C[C@@H](C)[C@H](CN(C)CC1CC1)O2,14.2%
17,C/C=C/c1ccc([C@@H]2[C@@H](CN(C)C(C)=O)N(C(=O)C3CC3)[C@H]2CO)cc1,-20.4%
18,C[C@@H]1CN([C@H](C)CO)S(=O)(=O)c2ccc(C#CC3CCCCC3)cc2O[C@H]1CN(C)C(=O)Cc1ccncc1,92.8% and 91.8%
19,N#C[C@@H]1N[C@@H](CO)[C@@H]1c1ccc(C#Cc2ccccc2F)cc1,79.1%
20,CCN(C[C@H]1[C@H](c2ccccc2)[C@H](CO)N1C(=O)C1CC1)C(=O)NC1CCCC1,96.5% (active)
21,C[C@H](CO)N1C[C@H](C)[C@@H](CN(C)S(=O)(=O)c2ccccc2)Oc2ncc(-c3ccncc3)cc2C1=O,2.86%

row,Compound,inhibition
1,CC(C)NC(=O)N1CCCCN2[C@@H](CO)[C@@H](c3ccc(C#C[C@@H](C)O)cc3)[C@@H]2C1,75.5%
2,C[C@H]1CN([C@@H](C)CO)S(=O)(=O)c2ccc(C#CCN(C)C)cc2O[C@@H]1CN(C)Cc1ccc(F)cc1,115% (active)
3,N#C[C@H]1N[C@H](CO)[C@@H]1c1ccc(C#Cc2ccccc2F)cc1,24.3%
4,C[C@@H]1CN([C@H](C)CO)C(=O)c2cc(NC(=O)Nc3ccc(C(F)(F)F)cc3)ccc2O[C@@H](C)CCCCO[C@@H]1CN(C)Cc1ccc(C(F)(F)F)cc1,86.3%
5,COc1ccccc1NC(=O)N[C@H]1CC[C@@H](CCn2cc(C3(O)CCCC3)nn2)O[C@@H]1CO,0.23%
6,C[C@@H]1CCCCO[C@H](CN(C)S(=O)(=O)c2cn(C)cn2)[C@@H](C)CN([C@@H](C)CO)C(=O)c2cc(NC(=O)CCC(F)(F)F)ccc2O1,28.2%
7,CNC(=O)C[C@@H]1CC[C@H]2[C@@H](COc3ccc(NC(=O)NCc4ccccc4)cc3C(=O)N2C)O1,-25%
8,C[C@H](CO)N1C[C@H](C)[C@H](CN(C)Cc2ccc(-c3ccccc3)cc2)Oc2ccc(NC(=O)Nc3ccc(F)cc3)cc2CC1=O,100% (active)
9,CNC[C@@H]1OCCCC[C@H](C)Oc2ccc(NC(=O)Nc3ccccc3)cc2C(=O)N([C@H](C)CO)C[C@H]1C,28.6%
10,C[C@H]1CCCCO[C@@H](CN(C)Cc2ccc3c(c2)OCO3)[C@@H](C)CN([C@@H](C)CO)C(=O)c2cc(NS(=O)(=O)c3ccc(F)cc3)ccc2O1,73.3%
11,O=S(=O)(c1ccccc1)N1CC[C@@H]2[C@H]1c1cc(C#Cc3cccc(F)c3)ccc1N[C@@H]2CO,102% (active)
12,C[C@H](O)C#Cc1ccc([C@@H]2[C@@H](CO)N3CCCCN(C(=O)c4ccncc4)C[C@@H]23)cc1,15.2%
13,CC(C)NC(=O)N1CCCCN2[C@@H](CO)[C@@H](c3ccc(C#Cc4ccccc4)cc3)[C@@H]2C1,80.4%
14,CCCNC(=O)C[C@@H]1CC[C@H]2[C@H](COc3ccc(NC(=O)c4ccc(Cl)cc4)cc3C(=O)N2C)O1,29.6%
15,COc1cccc(NC(=O)N(C)C[C@H]2Oc3ncc(C4=CCCCC4)cc3C(=O)N([C@H](C)CO)C[C@H]2C)c1,-8.07%
16,C[C@@H]1CCCCO[C@@H](CN(C)Cc2ccc(C(=O)O)cc2)[C@H](C)CN([C@@H](C)CO)C(=O)c2cc(NC(=O)C3CCCCC3)ccc2O1,-8.6%
17,Cc1ccc(S(=O)(=O)N2C[C@H](O)COC[C@@H]3O[C@H](CC(=O)N[C@H]4CCN(Cc5ccccc5)C4)CC[C@H]32)cc1,51.3%
18,COc1ccc(C#Cc2ccc([C@H]3[C@@H](CO)N4CCCCN(S(=O)(=O)c5cn(C)cn5)C[C@H]34)cc2)cc1,50.5%
19,C[C@@H]1CCCCO[C@H](CN(C)S(=O)(=O)c2cn(C)cn2)[C@H](C)CN([C@@H](C)CO)C(=O)c2cc(NC(=O)Nc3ccc(C(F)(F)F)cc3)ccc2O1,29.7%
20,CC(C)C#Cc1ccc2c(c1)O[C@H](CN(C)Cc1ccccc1)[C@H](C)CN([C@@H](C)CO)S2(=O)=O,111% (active)
